In PubChem BioAssay (NCI):
The panel holds about 79,000 compounds, 15% with a hit somewhere; the sample as a whole holds those more often. A number with no mark means an inactive call. Activity calls are given as the source filed them. No stated cut-off is given here; in the data, active means growth inhibition above about 70%; inactive means the rest.

assay: NCI Yeast Anticancer Drug Screen. Data for the sgs1 mgt1 strain (AID 161);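 further: 0% = growth of cultures given vehicle only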; settings: S. cerevisiae sgs1 mgt1 strain, at 50.0 µM, hits give high values
Summary of the method: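 Genetically altered yeast, compound exposure, growth inhibition relative to vehicle.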

Which growth inhibition does the source give for CCCCCCCCCCCCCCCCCCNC(=O)NCc1ccncc1 here?
The growth inhibition was -11.3%.

With COCC(=O)c1ccccc1-c1ccccc1 as the compound, how does the growth inhibition read?
The growth inhibition was 3.15%.

Which growth inhibition does the source give for Cn1nc(-c2ccc(Cl)c(Cl)c2)[n+]([O-])c2c(=O)n(C)c(=O)nc1-2 here?
Its growth inhibition is 88.8% (active).

Which growth inhibition does the source give for CC(C)(C)OC(=O)NC(Cc1ccccc1)OCc1ccccc1 (stereo not given) here?
The growth inhibition was -0.05%.

With O=C(/C=C/c1ccc([N+](=O)[O-])cc1)NN=C(c1ccccc1)c1ccccc1 as the compound, how does the growth inhibition read?
Its growth inhibition is -12.3%.

For CC(C)N(CSc1ccc([N+](=O)[O-])cc1)CSc1ccc([N+](=O)[O-])cc1, which growth inhibition is on record?
The growth inhibition was 4.1%.

For COC(=O)c1c2c(C)ccc(C)c2nc2c(C)ccc(C)c12, which growth inhibition is on record?
Its growth inhibition is -2.05%.

For O=C(O)c1nc(Cl)c(Cl)[nH]c1=O, which growth inhibition is on record?
The growth inhibition was 8.6%.

With NC(=O)c1ccc(C(F)(F)F)cc1O as the compound, how does the growth inhibition read?
The growth inhibition was -4.65%.

Which growth inhibition does the source give for CN(C)/N=C\c1ccc(C(=O)O)cc1 here?
The growth inhibition was 8.5%.

Which growth inhibition does the source give for CC(=O)NCC(=O)c1ccccc1 here?
Its growth inhibition is 3.75%.

For Cc1[nH]n(-c2ccccc2)c(=O)c1/C=N\C(N)=S, which growth inhibition is on record?
The growth inhibition was -34.1%.

With CCOC(=O)c1ccc(N=c2sc3ccccc3nc2Nc2ccc(C(=O)OCC)cc2)cc1 as the compound, how does the growth inhibition read?
The growth inhibition was -2.05%.

Which growth inhibition does the source give for COC(=O)C(N)Cc1ccc(O)c(O)c1 (stereo not given) here?
Its growth inhibition is 8.1%.

For O=C1CSC(=S)N1, which growth inhibition is on record?
The growth inhibition was 13.3%.

For CCN(CC)C(CC(=O)c1ccccc1)C(=O)c1ccccc1 (stereo not given), which growth inhibition is on record?
Its growth inhibition is 13.2%.

With [N-]=[N+]=NC1CC(n2ccc(N)nc2=O)OC1CO (stereo not given) as the compound, how does the growth inhibition read?
The growth inhibition was 0.8%.

Which growth inhibition does the source give for CN(C)CCNC(=O)c1cccc2c(Nc3ccc(S(N)(=O)=O)cc3)c3ccccc3nc12 here?
Its growth inhibition is -43.1%.

Which growth inhibition does the source give for CCCCc1nc(C)oc1C(C)C here?
Its growth inhibition is -8.05%.

With O=COCCCc1ccccc1 as the compound, how does the growth inhibition read?
The growth inhibition was 11.8%.

Which growth inhibition does the source give for C=CCNC(=O)/C=C/C(=O)O here?
The growth inhibition was 0.35%.

With CC1=CC=CC(C)(C)C(=O)C1=O as the compound, how does the growth inhibition read?
Its growth inhibition is -12.8%.

Which growth inhibition does the source give for CCN(CC)CCOC(=O)c1c(C)cc(C)cc1C here?
Its growth inhibition is 4.9%.

Which growth inhibition does the source give for Cc1cc(C)c(NS(=O)c2cccc(Cl)c2)c(C)c1 (stereo not given) here?
The growth inhibition was -59.2%.

Which growth inhibition does the source give for CCOC(=O)C(C(=O)c1cccnc1)C(C(=O)OCC)C(=O)c1cccnc1 (stereo not given) here?
The growth inhibition was 6%.

With C=C1CCCCCCCCC/C=C/1SCCCSC as the compound, how does the growth inhibition read?
Its growth inhibition is -31.6%.

With CC1(C)C2CC=C(CCO)C1C2 (stereo not given) as the compound, how does the growth inhibition read?
Its growth inhibition is 2.05%.

For CC(=O)c1ccc(N=C2C(=O)Nc3ccccc32)cc1, which growth inhibition is on record?
Its growth inhibition is 10.4%.

For C[N+]1(C)CCC(C(=O)c2ccccc2)CC1, which growth inhibition is on record?
The growth inhibition was 5.6%.

With c1ccc(CNCc2ccccc2)cc1 as the compound, how does the growth inhibition read?
The growth inhibition was -37.8%.

For COc1cc(CCNC(=O)CC(C)C)ccc1OCc1ccccc1, which growth inhibition is on record?
Its growth inhibition is 1.35%.

With O=C(Cl)CCc1ccnc2ccccc12 as the compound, how does the growth inhibition read?
The growth inhibition was 4.2%.

For Cc1nc2ccc(Cl)c(Cl)c2s1, which growth inhibition is on record?
The growth inhibition was -3%.

Which growth inhibition does the source give for CC(C)[C@H]1CC[C@@](C)(C(=O)O)C1 here?
The growth inhibition was 15.2%.

Which growth inhibition does the source give for CC(C)CCOC(=O)c1ccc(C(C)C)cc1 here?
Its growth inhibition is -0.35%.

Which growth inhibition does the source give for COc1cccc(/C(Cl)=C(\C=O)c2cccc(OC)c2)c1 here?
The growth inhibition was 2.2%.

For O=[N+]([O-])c1ccc(OP2(Oc3ccc([N+](=O)[O-])cc3)=NP(Oc3ccc([N+](=O)[O-])cc3)(Oc3ccc([N+](=O)[O-])cc3)=NP(Oc3ccc([N+](=O)[O-])cc3)(Oc3ccc([N+](=O)[O-])cc3)=NP(Oc3ccc([N+](=O)[O-])cc3)(Oc3ccc([N+](=O)[O-])cc3)=N2)cc1, which growth inhibition is on record?
Its growth inhibition is -6.35%.

For O=C(O)NC(c1ccccc1)C(NC(=O)c1ccccc1)c1ccccc1 (stereo not given), which growth inhibition is on record?
The growth inhibition was 5.75%.

With FC1(F)C(F)(F)C(F)(F)C2(F)C(F)(F)C(F)(F)C(F)(F)C(F)(F)C2(F)C1(F)F (stereo not given) as the compound, how does the growth inhibition read?
Its growth inhibition is -17.7%.

For CCC(C)(O)CCC(C)(O)CC (stereo not given), which growth inhibition is on record?
Its growth inhibition is 14.9%.

assay: NCI Yeast Anticancer Drug Screen. Data for the cln2 rad14 strain (AID 165);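 further: 0% = growth equal to vehicle treated cultures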; settings: S. cerevisiae cln2 rad14 strain, at 50.0 µM, hits give high values
Summary of the method: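 The screen exposed genetically defined yeast (cln2 rad14) to test compounds and scored growth inhibition relative to vehicle-treated controls.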

For CCCCCCCCCCCCCCCCCCNC(=O)NCc1ccncc1, which growth inhibition is on record?
The growth inhibition was -4.3%.

For COCC(=O)c1ccccc1-c1ccccc1, which growth inhibition is on record?
Its growth inhibition is -4.1%.

Which growth inhibition does the source give for Cn1nc(-c2ccc(Cl)c(Cl)c2)[n+]([O-])c2c(=O)n(C)c(=O)nc1-2 here?
The growth inhibition was 89% (active).

With CC(C)(C)OC(=O)NC(Cc1ccccc1)OCc1ccccc1 (stereo not given) as the compound, how does the growth inhibition read?
The growth inhibition was 11.8%.

For O=C(/C=C/c1ccc([N+](=O)[O-])cc1)NN=C(c1ccccc1)c1ccccc1, which growth inhibition is on record?
The growth inhibition was -7.1%.

For CC(C)N(CSc1ccc([N+](=O)[O-])cc1)CSc1ccc([N+](=O)[O-])cc1, which growth inhibition is on record?
Its growth inhibition is -4.1%.

For COC(=O)c1c2c(C)ccc(C)c2nc2c(C)ccc(C)c12, which growth inhibition is on record?
The growth inhibition was -15.3%.

Which growth inhibition does the source give for O=C(O)c1nc(Cl)c(Cl)[nH]c1=O here?
The growth inhibition was -65.6%.

With NC(=O)c1ccc(C(F)(F)F)cc1O as the compound, how does the growth inhibition read?
Its growth inhibition is -21.4%.

Which growth inhibition does the source give for CN(C)/N=C\c1ccc(C(=O)O)cc1 here?
The growth inhibition was -11.9%.

Which growth inhibition does the source give for CC(=O)NCC(=O)c1ccccc1 here?
The growth inhibition was -7.1%.

For Cc1[nH]n(-c2ccccc2)c(=O)c1/C=N\C(N)=S, which growth inhibition is on record?
The growth inhibition was -50.9%.

With CCOC(=O)c1ccc(N=c2sc3ccccc3nc2Nc2ccc(C(=O)OCC)cc2)cc1 as the compound, how does the growth inhibition read?
Its growth inhibition is 34%.

With COC(=O)C(N)Cc1ccc(O)c(O)c1 (stereo not given) as the compound, how does the growth inhibition read?
The growth inhibition was 10.8%.

For O=C1CSC(=S)N1, which growth inhibition is on record?
The growth inhibition was 10.8%.

With CCN(CC)C(CC(=O)c1ccccc1)C(=O)c1ccccc1 (stereo not given) as the compound, how does the growth inhibition read?
Its growth inhibition is -10%.

For [N-]=[N+]=NC1CC(n2ccc(N)nc2=O)OC1CO (stereo not given), which growth inhibition is on record?
The growth inhibition was -6.65%.

Which growth inhibition does the source give for CN(C)CCNC(=O)c1cccc2c(Nc3ccc(S(N)(=O)=O)cc3)c3ccccc3nc12 here?
Its growth inhibition is 17.9%.

For CCCCc1nc(C)oc1C(C)C, which growth inhibition is on record?
Its growth inhibition is -5.45%.

For O=COCCCc1ccccc1, which growth inhibition is on record?
Its growth inhibition is -5.2%.

Which growth inhibition does the source give for C=CCNC(=O)/C=C/C(=O)O here?
The growth inhibition was 4.45%.

Which growth inhibition does the source give for CC1=CC=CC(C)(C)C(=O)C1=O here?
Its growth inhibition is -18.9%.

For CCN(CC)CCOC(=O)c1c(C)cc(C)cc1C, which growth inhibition is on record?
Its growth inhibition is -41.5%.

With Cc1cc(C)c(NS(=O)c2cccc(Cl)c2)c(C)c1 (stereo not given) as the compound, how does the growth inhibition read?
The growth inhibition was 1.35%.

With CCOC(=O)C(C(=O)c1cccnc1)C(C(=O)OCC)C(=O)c1cccnc1 (stereo not given) as the compound, how does the growth inhibition read?
Its growth inhibition is 20.4%.

For C=C1CCCCCCCCC/C=C/1SCCCSC, which growth inhibition is on record?
The growth inhibition was -17.9%.

For CC1(C)C2CC=C(CCO)C1C2 (stereo not given), which growth inhibition is on record?
Its growth inhibition is -20.6%.

Which growth inhibition does the source give for CC(=O)c1ccc(N=C2C(=O)Nc3ccccc32)cc1 here?
Its growth inhibition is 19.8%.

For C[N+]1(C)CCC(C(=O)c2ccccc2)CC1, which growth inhibition is on record?
The growth inhibition was -17.9%.

Which growth inhibition does the source give for c1ccc(CNCc2ccccc2)cc1 here?
Its growth inhibition is -35.1%.

With COc1cc(CCNC(=O)CC(C)C)ccc1OCc1ccccc1 as the compound, how does the growth inhibition read?
The growth inhibition was -30.5%.

Which growth inhibition does the source give for O=C(Cl)CCc1ccnc2ccccc12 here?
Its growth inhibition is -8.45%.

Which growth inhibition does the source give for Cc1nc2ccc(Cl)c(Cl)c2s1 here?
The growth inhibition was -26%.

With CC(C)[C@H]1CC[C@@](C)(C(=O)O)C1 as the compound, how does the growth inhibition read?
The growth inhibition was 5.8%.

For CC(C)CCOC(=O)c1ccc(C(C)C)cc1, which growth inhibition is on record?
The growth inhibition was -17.7%.

For COc1cccc(/C(Cl)=C(\C=O)c2cccc(OC)c2)c1, which growth inhibition is on record?
The growth inhibition was 10.7%.

With O=[N+]([O-])c1ccc(OP2(Oc3ccc([N+](=O)[O-])cc3)=NP(Oc3ccc([N+](=O)[O-])cc3)(Oc3ccc([N+](=O)[O-])cc3)=NP(Oc3ccc([N+](=O)[O-])cc3)(Oc3ccc([N+](=O)[O-])cc3)=NP(Oc3ccc([N+](=O)[O-])cc3)(Oc3ccc([N+](=O)[O-])cc3)=N2)cc1 as the compound, how does the growth inhibition read?
Its growth inhibition is -3.7%.

Which growth inhibition does the source give for O=C(O)NC(c1ccccc1)C(NC(=O)c1ccccc1)c1ccccc1 (stereo not given) here?
The growth inhibition was 7.15%.

Which growth inhibition does the source give for FC1(F)C(F)(F)C(F)(F)C2(F)C(F)(F)C(F)(F)C(F)(F)C(F)(F)C2(F)C1(F)F (stereo not given) here?
The growth inhibition was 7.25%.

For CCC(C)(O)CCC(C)(O)CC (stereo not given), which growth inhibition is on record?
Its growth inhibition is -14.7%.
